FMDV inh: blocks foot and mouth disease virus. FMDV antiviral cell-based qHTS. Potency, µM (series often up to 57.9 µM), without a hit: at the top dose activity change, negative = inhibition, most hits filed as inhibitors. 410,000 compounds, 1.2% hits. AID 1159524; calls by dose curve; tested in HEK293T cells; also: read-out not given here; potency is read from the fitted curve at half-maximal effect; nearly all actives have a fitted effect of over 45% in size
LASV entry inh: inhibitors of Lassa virus binding or cell entry | 300,000 compounds, 1.2% hits | Potency, µM (doses to about 37.9 µM), for inactives: top-dose activity change, negative = inhibition, hits mostly inhibitors | Lassa virus pseudotype entry inhibition, cell reporter; calls by dose curve; tested in HEK293 cells; also: potency is read from the fitted curve at half-maximal effect; nearly all actives have a fitted effect of over 50% in size
Marburg entry inh: Marburg virus entry inhibition; Marburg virus pseudotyped entry inhibition, cell reporter; Potency, µM (series often up to 37.8 µM), for inactives: top-dose activity change, negative = inhibition, most hits filed as inhibitors; 300,000 compounds, 1.8% hits; calls by dose curve; tested in HEK293 cells; also: potency is read from the fitted curve at half-maximal effect
HCMV antiviral: inhibitors of human cytomegalovirus. HFF cells, HCMV-luciferase reporter, 72 h; stronger effect = lower value. activity change, negative = inhibition, % at 57.5 µM. 410,000 compounds, 4.5% hits; in the data active = activity change below about -60%; inconclusive = no clear call, values can overlap the other calls; inactive = above about -39%
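After 16 h attachment at 37C, HFF cells received test compound and HCMV-luciferase (1 PFU/cell); reporter luminescence read 72 h later, data normalized against buffer-only and known inhibitor Salinomycin.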
Vaccinia mCherry: inhibitors of vaccinia virus infection (mCherry reporter signal); Vaccinia virus mCherry reporter infection, fluorescence; Potency, µM (titrated, usually from 36.5 µM), for the others: at the top dose activity change, negative = inhibition, usual class: inhibitors; 310,000 compounds, 0.63% hits; AID 720579; calls by dose curve; tested in A549 cells; also: potency is read from the fitted curve at half-maximal effect; nearly all actives have a fitted effect of over 35% in size
VACV Venus inh: inhibitors of vaccinia virus (Venus reporter); Vaccinia virus Venus reporter expression, fluorescence; Potency, µM (doses to about 36.5 µM), for inactives: top-dose activity change, negative = inhibition, usual class: inhibitors; 330,000 compounds, 0.46% hits; AID 720580; calls by dose curve; tested in A549 cells; also: potency is read from the fitted curve at half-maximal effect; nearly all actives have a fitted effect of over 30% in size
The depositor's hits bear a star; ! = a repeat was not active; [ ] = another dose, or the depositor's remark. Rows were chosen to be rich in hits. Some 6.5% of all compounds tested hit in one or more screens of this group. % is scaled to controls: 0 for no effect and ±100 for the full control effect.

For OC1(c2ccc(Cl)cc2)CCN(Cc2cn[nH]c2-c2ccccc2)CC1 the results were FMDV inh -10.8%, LASV entry inh 1.7%[46.1 µM], Marburg entry inh inconclusive, HCMV antiviral inconclusive, Vaccinia mCherry -11.9% and VACV Venus inh 1.1%.
CCOC(=S)SCC(=O)Nc1nc(C)c(C)s1 was read as FMDV inh -1.2% and HCMV antiviral 65.0.
For Cc1ccc(Sc2ccc(NC(=O)CCl)cc2)c(C)c1 the results were FMDV inh 31.6µM*, LASV entry inh inconclusive, Marburg entry inh -21.3% and HCMV antiviral 17.8.
CCCCCCCCCCCCCCCCCC(=O)O[C@H](CC(=O)O)C[N+](C)(C)C was read as Marburg entry inh 18.2%.
COc1cc2c(cc1OC)C(COc1ccccc1OC)N(C(=O)c1ccccc1OC)CC2 (stereo unspecified) was read as FMDV inh 0.0%, LASV entry inh -3.1%[46.1 µM], HCMV antiviral -105.6*, Vaccinia mCherry -1.8% and VACV Venus inh 3.2%.
For Cc1ccc(-n2c(C)cc(C(=O)NS(=O)(=O)c3ccc(C)cc3)c2C)cc1 the results were FMDV inh 9.4%, LASV entry inh 4.0%[46.1 µM], Marburg entry inh -4.8%[46.1 µM], HCMV antiviral -18.9, Vaccinia mCherry inactive and VACV Venus inh 2.1%.
CN1C(=O)C(Cl)(Cl)C(=O)c2ccccc21 was read as FMDV inh 28.2µM*, LASV entry inh -22.2%, Marburg entry inh inconclusive, Vaccinia mCherry -8.2% and VACV Venus inh -6.8%.
For CCOC(=O)C1C(C(=O)Nc2cccc(C(F)(F)F)c2)C1C(=O)NC(C)C (stereo unspecified) the results were FMDV inh 31.6µM*, LASV entry inh inconclusive, Marburg entry inh 7.2%[46.1 µM], HCMV antiviral -17.7, Vaccinia mCherry inactive and VACV Venus inh -4.1%.
Screening COc1ccc(-c2nc(NC(=O)c3ccc(OCC(=O)Nc4ccc(F)cc4)c(OC)c3)sc2C)cc1 returned FMDV inh 17.8µM*, LASV entry inh inconclusive, Marburg entry inh inconclusive, HCMV antiviral 23.3, Vaccinia mCherry inconclusive and VACV Venus inh inconclusive.
For COc1cc(CNCCc2ccccc2)ccc1OCC(=O)NC(C)(C)C the results were FMDV inh -9.4%, LASV entry inh -10.3%, Marburg entry inh 11.2µM*, HCMV antiviral -19.9, Vaccinia mCherry inactive and VACV Venus inh -15.3%.
Screening COc1ccc(-n2ccn(CC(=O)NCCc3ccccc3)c(=O)c2=O)cc1OC returned FMDV inh -8.9%, LASV entry inh 24.7%[46.1 µM], HCMV antiviral 1.0, Vaccinia mCherry -9.3% and VACV Venus inh -3.2%.
CS(=O)(=O)c1ccc(C(=O)N2CCN(Cc3ccccc3)CC2)cc1 was read as FMDV inh -9.5%, LASV entry inh -9.4%, Marburg entry inh 19.6%[46.1 µM], HCMV antiviral inconclusive, Vaccinia mCherry 9.3% and VACV Venus inh -2.4%.
Screening O=c1c(S(=O)(=O)c2ccccc2)cn(Cc2ccccc2)c2cc(N3CCCC3)c(F)cc12 returned FMDV inh 1.1%, LASV entry inh 23.2%[46.1 µM], HCMV antiviral 4.4, Vaccinia mCherry 0.0% and VACV Venus inh 1.7%.
Screening CN(C)c1nc(C=C(C#N)C#N)c(Cl)n1-c1ccc(F)cc1 returned FMDV inh 14.1µM*, LASV entry inh inconclusive, Marburg entry inh inconclusive, HCMV antiviral -97.5*, Vaccinia mCherry inconclusive and VACV Venus inh inconclusive.
`NC(=NCc1ccccc1)NC(=O)c1nc(Cl)c(N)nc1N` gave FMDV inh -0.1%, LASV entry inh 13.8%, Marburg entry inh 10µM*!, HCMV antiviral 13.8, Vaccinia mCherry 16.6% and VACV Venus inh -27.6%.
`O=C(Cc1ccc(Cl)cc1)N/N=C/c1ccncc1` gave FMDV inh 10.8%, LASV entry inh 8.7%[46.1 µM], Marburg entry inh -22.3%[46.1 µM], HCMV antiviral -14.4, Vaccinia mCherry inactive and VACV Venus inh -10.7%.
For COc1ccc(-c2c[n+]3c4n2CCCCC4=C(c2ccc(Br)cc2)C3)cc1 the results were FMDV inh -6.9%, LASV entry inh -85.0%, Marburg entry inh inconclusive, HCMV antiviral -99.7*, Vaccinia mCherry inactive and VACV Venus inh -6.4%.
For O=C(NC1(C(F)(F)F)C(=O)Nc2c1c(=O)[nH]c(=O)n2CCc1ccccc1)c1ccc(Cl)cc1 (stereo unspecified) the results were FMDV inh -5.6%, LASV entry inh -22.3%[46.1 µM], HCMV antiviral 1.1, Vaccinia mCherry 6.6% and VACV Venus inh 11.9%.
CC(CNC(=O)[C@@H](Cc1ccccc1)NC(=O)[C@H]1O[C@@H](n2cnc3c(=O)[nH]c(N)nc32)[C@H](O)[C@@H]1O)c1ccccc1 (stereo partly specified) was read as HCMV antiviral -23.1.
CCOc1ccc(-c2cc(CCCC(=O)Nc3cccc(OC)c3)no2)cc1 was read as FMDV inh inconclusive, LASV entry inh 0.82µM*, Marburg entry inh inconclusive, HCMV antiviral inconclusive, Vaccinia mCherry -5.9% and VACV Venus inh inconclusive.
NCCc1ccc(OCc2ccccc2)c(OCc2ccccc2)c1 was read as FMDV inh -23.3%, LASV entry inh inconclusive, Marburg entry inh inconclusive, HCMV antiviral -93.5*, Vaccinia mCherry 17.8µM* and VACV Venus inh inconclusive.
`CCCCn1c(NCc2ccccc2NS(=O)(=O)c2ccc(C)cc2)nc2ccccc21` gave FMDV inh -11.7%, LASV entry inh inconclusive, Marburg entry inh 11.2µM*, HCMV antiviral -23.4 and VACV Venus inh inconclusive.
Screening CCOC(=O)N1CCN(S(=O)(=O)c2cc(OCC(=O)NC3CCCCC3)c(C)cc2Cl)CC1 returned FMDV inh -0.3%, LASV entry inh 17.8%, Marburg entry inh inconclusive and HCMV antiviral -69.7*.
For CCCC(=O)N1CCN(c2ccc(NC(=O)c3cccs3)cc2Cl)CC1 the results were FMDV inh 7.4%, LASV entry inh -8.5%[46.1 µM], Marburg entry inh inconclusive, HCMV antiviral 2.0, Vaccinia mCherry -2.7% and VACV Venus inh -14.9%.
Screening COc1cc2nc(N3CCCN(C)CC3)nc(N(C)C)c2cc1OC returned Vaccinia mCherry -25.9% and VACV Venus inh -20.5%.
For O=[N+]([O-])c1ccc(Sc2nccn2Cc2ccccc2)c([N+](=O)[O-])c1 the results were FMDV inh 28.2µM*, LASV entry inh 4.6%, Marburg entry inh inconclusive, HCMV antiviral -37.3, Vaccinia mCherry -3.4% and VACV Venus inh -18.6%.
For COc1cccc(N2C(=O)NC(=O)/C(=C/c3ccc4c5c(cccc35)CC4)C2=O)c1 the results were HCMV antiviral -100.8*.
For O=C(CN1C(=O)COc2ccc(S(=O)(=O)NC3CCCC3)cc21)NCc1ccc(Cl)cc1 the results were FMDV inh 13.2%, LASV entry inh -9.9%[46.1 µM], HCMV antiviral 2.3, Vaccinia mCherry -21.3% and VACV Venus inh -16.3%.
`COc1ccc(NC(=S)Nc2ccc(C)c(S(=O)(=O)N3CCCCC3)c2)cc1` gave LASV entry inh -3.9% and Marburg entry inh 14.6µM*.
For COC(=O)c1ccccc1C[C@]1(C(=O)OC)C=C[C@H](C)[C@@H](c2ccccc2)N1C(=O)C(F)(F)F the results were LASV entry inh inconclusive and Marburg entry inh -16.1%[14.2 µM].
Screening CCCCCC(=O)N1C[C@@H](O)[C@H](n2cc(-c3ccc(F)cc3)nn2)C[C@H]1c1ccc(OC)cc1 returned LASV entry inh 10.8%[46.1 µM].

Assay outcomes deposited in PubChem BioAssay by National Center for Advancing Translational Sciences (NCATS).
